We go through 47 compounds from PubChem BioAssay AID1347416 (National Center for Advancing Translational Sciences (NCATS), 2020).

The whole screen tested about 4,100 compounds, of which about 1,600 (39%) were called active. Not shown: some 25% with an inconclusive outcome. The list shows a part of the results. A number with no mark means an inactive call. The call rests on the fitted dose curve; in most records, active means well fitted inhibition curve with a large enough effect; inconclusive means small, poorly fitted or top-dose-only effect; inactive means no such curve, though single readings can be large or run the other way.
On the % scale 0 is the no-effect control and ±100 the full control effect; potency means the concentration at half of the fitted maximal effect.

The nature of this test: qHTS Validation assay for Inhibitors of Plasmodium falciparum Dd2 growth in vitro. Further: nearly all actives have a fitted effect of over 70% in size. The following applies: P. falciparum Dd2 in RBCs, SYBR Green growth, 72 h; series mostly up to 28.7 µM; activity change, negative = inhibition: at the top concentration. A digest of the protocol: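 P. falciparum Dd2-infected red blood cells (2.5% hematocrit, 0.3% parasitemia) grown 72 h at 37 °C under 5% O2 with compounds in a titration, 29 uM to 0.5 nM final. Growth read as SYBR Green-1 fluorescence after ~16 h lysis; artesunate 300 nM as positive control.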
As for `Cc1ccc(C(=O)NC2CCCN(c3cc(-c4ccccc4)[nH]n3)C2)s1` (configuration not stated), the “activity change, negative = inhibition” value is 1.75%.

Turning to `Cc1ccsc1C(=O)N1CCC(n2cc(-c3nc(C(C)C)no3)nn2)CC1`, the “activity change, negative = inhibition” value is 26.4%.

As to `O=C(Cc1c[nH]c2ncc(-c3ccc(Cl)cc3)cc12)NCc1cccnc1`, the Potency was 1.72 µM (active).

Regarding `CCCN(CCC)CCNC(=O)c1cc2c(-c3ccc(Cl)cc3)nn(C)c2s1`, the Potency was 0.596 µM (active).

In the case of `Oc1[nH]c2ccccc2c1N=NC(=S)N1CCOCC1`, the Potency was 2.11 µM (active).

Regarding `COc1cc(SC)ccc1C(=O)Nc1nc2ccccc2[nH]1`, the “activity change, negative = inhibition” value was -19.7%.

As to `Cc1ccc(CN2CCc3nc(C(=O)Nc4cccnc4)oc3CC2)cc1`, the “activity change, negative = inhibition” value was -9.16% [at 43.1 µM].

On to `CCOc1ccc(Nc2nc(NCC3CCCO3)c3ccccc3n2)cc1` (configuration not stated), for which the Potency is 1.88 µM (active).

For the compound `COc1ccc(C(=O)Nc2cc(-c3nc4ccccc4s3)ccc2OC)cc1`, the “activity change, negative = inhibition” value is 21.4%.

Consider `c1ccc(Oc2nc(-c3ccccn3)nc3ccccc23)cc1`, for which the Potency was 7.5 µM (active).

With `CC1=C[C@@H](CNCCN(C)C)[C@H](C(C)C)C[C@H]1Cc1nnc(C(C)(C)C)o1`, the Potency was 15.3 µM (active).

Regarding `O=C1NCc2ccccc2CC12CCCN(Cc1ccccc1)C2` (configuration not stated), the “activity change, negative = inhibition” value is -10.1%.

For the compound `Cc1cn2nc(C(=O)Nc3ccc(N(C)C)cc3)cc2c(N(C)Cc2ccccc2)n1`, the Potency was 15 µM (active).

For the compound `O=C(c1ccccc1F)N1CCC2(CC1)COc1ccccc1CN2`, the Potency was 4.33 µM (active).

For `Cc1cccc(-c2cc(C3CCN(C(=O)Nc4ccccc4Cl)CC3)[nH]n2)c1`, the “activity change, negative = inhibition” value was -13.2%.

As for `COc1ccc(N2CCN(C(c3cc4ccc(C)cc4[nH]c3=O)c3nnnn3C3CCCC3)CC2)cc1` (configuration not stated), the Potency was 6.68 µM (active).

For `CS(=O)(=O)N1CCC(OC2CCN(C(=O)Nc3cc(F)ccc3F)CC2)CC1`, the “activity change, negative = inhibition” value was 11.4%.

As to `CCCN1CCN(C(=O)c2cc3c(s2)CCN(C(=O)c2ccc(F)cc2)C3)CC1`, the “activity change, negative = inhibition” value is -26.7%.

In the case of `Cc1cn2nc(-c3nc(C4CCCN(C(=O)c5ccc(C)c(F)c5)C4)no3)cc2c(=O)[nH]1` (configuration not stated), the “activity change, negative = inhibition” value is -21.2%.

For the compound `Cc1ccc(O)c([C@H](CCN(C(C)C)C(C)C)c2ccccc2)c1`, the Potency is 4.22 µM (active).

Consider `COc1ccc(/C=C\c2onc(C)c2S(=O)(=O)N2CCC(C(=O)Nc3ccc(C)cc3C)CC2)cc1`, for which the Potency is 0.842 µM (active).

Take `CC(C)(Oc1nn(CCOc2ccccc2)c2ccccc12)C(=O)NCc1cnccn1`: the “activity change, negative = inhibition” value is -20.1% [at 43.1 µM].

Take `O=C(CNC1=NCCC1)c1ccc2c(c1)OCCO2`: the “activity change, negative = inhibition” value was 19.9%.

As to `O=C(NCc1nc2ccccc2[nH]1)C1=C[C@@H](c2ccccc2)C[C@@H](OCCCCO)O1`, the “activity change, negative = inhibition” value is 20.8%.

Turning to `COc1ccccc1Cn1cc(C(=O)c2ccc(C)cc2)c(=O)c2cc(C)ccc21`, the “activity change, negative = inhibition” value is -9.93%.

Regarding `CCN1CCN(c2cc(C)c3cc(NC(=O)/C=C/c4cccc(OC)c4OC)ccc3n2)CC1`, the Potency was 5.96 µM (active).

`CCc1ccc(NC(=O)C2CCN(C(=O)c3nnn4cc(C)[nH]c(=O)c34)CC2)cc1`: the “activity change, negative = inhibition” value was 30.5%.

Turning to `Nc1ncnc2c1ncn2[C@H]1O[C@@H](CNS(=O)(=O)NC(=O)c2cccc(-c3noc(-c4ccccc4F)n3)c2)[C@H](O)[C@@H]1O`, the “activity change, negative = inhibition” value was 5.64%.

Turning to `Cc1cnc(CC2CCN(S(=O)(=O)c3ccccc3)CC2)n1Cc1ccccc1`, the Potency was 5.31 µM (active).

Turning to `CNC(=O)[C@@H]1CN(C(=O)c2cc(OC)cc(OC)c2)C[C@H]1COC`, the “activity change, negative = inhibition” value was 15.4%.

For `CC(OC(=O)CCc1cc(C(C)(C)C)c(O)c(C(C)(C)C)c1)C(=O)NC1CC1` (configuration not stated), the Potency was 4.73 µM (active).

With `COc1cc(-c2nc(-c3ccccc3)c(-c3ccc(Br)cc3)[nH]2)cc(OC)c1O`, the Potency is 2.11 µM (active).

For the compound `Cc1ccccc1OCCSc1nc2ccc(NC(=O)c3ccccc3)cc2s1`, the Potency is 15 µM (active).

Turning to `CC(C)c1noc(-c2cccn3c(CNC(=O)COc4ccc(F)cc4)nnc23)n1`, the “activity change, negative = inhibition” value was -0.867%.

Regarding `c1ccc(Oc2ccc(Nc3cnc4ccc(N5CCOCC5)nn34)cc2)cc1`, the Potency is 7.69 µM (active).

Take `OC(C[n+]1ccccc1)c1ccccc1` (configuration not stated): the “activity change, negative = inhibition” value is 21.8%.

In the case of `CCN(CC(O)c1cccc(O)c1)C(=O)C12CC3CC(CC(C3)C1)C2` (configuration not stated), the Potency was 4.73 µM (active).

Turning to `Cc1ccc(CN2CCCN(Cc3ccncc3)C(c3ccccc3)CC(=O)NCC2)o1` (configuration not stated), the Potency was 7.5 µM (active).

In the case of `CCN1CCN(c2cc(C)c3cc(NC(=O)c4cccc(Cl)c4)ccc3n2)CC1`, the Potency is 4.73 µM (active).

`O=C(NCc1cccs1)c1ccc(CN2C(=O)NC3(CCS(=O)(=O)CC3)C2=O)cc1`: the “activity change, negative = inhibition” value was -5.88%.

`ClC(Cl)(Cl)c1nc2ccccc2n2nncc12`: the Potency was 2.11 µM (active).

As for `CCOC(=O)c1ccc(NC2=CC(c3ccc(O)c(OCC)c3)N(c3ccc(C(=O)OCC)cc3)C2=O)cc1` (configuration not stated), the Potency is 3.35 µM (active).

Consider `CN(C)S(=O)(=O)c1ccc(N2CCCC2)c(C(=O)NC(c2ccccc2)c2ccccc2)c1`, for which the “activity change, negative = inhibition” value was -16.7%.

Turning to `Cc1ccc(CNCc2cc3c(C(C)(C)C)nn(-c4ccccc4)c3[nH]c2=O)cc1`, the Potency was 0.266 µM (active).

With `CN(C)C(=O)N1CCCC(C(=O)NCc2nc(C3CCCCC3)no2)C1` (configuration not stated), the “activity change, negative = inhibition” value was 36.9%.

In the case of `COc1ccc(CN2CCC3(CC(c4ccc(OC)cc4)=NO3)C2)cc1` (configuration not stated), the “activity change, negative = inhibition” value is 8.93%.

Consider `CCN(CC)CCC(c1ccc(N(C)C)cc1)c1c(O)cc(OC)cc1OC` (configuration not stated), for which the Potency was 3.35 µM (active).
